Screens deposited in PubChem by National Center for Advancing Translational Sciences (NCATS).
Sampled rows, rich in hits. Any-hit rate of the full collection: about 3.5%.
LmPK inhibitor = LmPK (Leishmania mexicana) enzyme inhibition; 290,000 tested, 0.37% active; Potency, µM (doses to about 57.5 µM), actives largely listed as inhibitors; purified LmPK, Kinase-Glo ATP luminescence, 1 h
Target sequence (Q27686 whole entry, looked up): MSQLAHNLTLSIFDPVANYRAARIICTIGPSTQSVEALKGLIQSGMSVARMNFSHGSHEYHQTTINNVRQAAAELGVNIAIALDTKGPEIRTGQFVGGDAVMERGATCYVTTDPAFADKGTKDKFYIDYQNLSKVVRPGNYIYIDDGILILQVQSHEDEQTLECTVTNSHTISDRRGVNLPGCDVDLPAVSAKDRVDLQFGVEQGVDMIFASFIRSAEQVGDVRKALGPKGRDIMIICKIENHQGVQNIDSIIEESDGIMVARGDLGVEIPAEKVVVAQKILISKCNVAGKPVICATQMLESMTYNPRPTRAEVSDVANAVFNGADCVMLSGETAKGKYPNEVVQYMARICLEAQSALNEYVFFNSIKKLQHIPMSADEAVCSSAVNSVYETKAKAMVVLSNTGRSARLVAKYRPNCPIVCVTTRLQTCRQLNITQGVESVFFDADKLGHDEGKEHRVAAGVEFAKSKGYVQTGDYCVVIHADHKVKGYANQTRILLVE
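Purified LmPK (0.1 nM) converted ADP (0.1 mM) to ATP with PEP (0.5 mM) in imidazole buffer pH 7.2 with KCl and MgCl2, 1 h at room temperature. ATP was read by Kinase-Glo luminescence; data normalized to uninhibited and no-enzyme controls.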
NS1 inh = blocks influenza NS1 protein function; 270,000 tested, 0.4% active; AID 2326; Potency, µM (doses to about 46.1 µM); calls by dose curve; further: actives are rising curves; nearly all actives have a fitted effect of over 50% in size
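Recovery from NS1-induced slow growth read by OD600 in budding yeast switched to galactose assay medium (pH 6.0, -URA) at 1:100 dilution. Compound 23 nl per well; the matching strain lacking NS1 serves as control.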
Sm TGR inh = blocks Schistosoma mansoni thioredoxin glutathione reductase | Q962Y6 | purified TGR, DTNB reduction, TNB absorbance 405 nm | Potency, µM (top dose mostly 114 µM), actives largely listed as inhibitors | 360,000 tested, 3% active; further: nearly all actives have a fitted effect of over 60% in size
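TGR 20 nM + NADPH 100 uM (dispensed conc.), cpd preinc 15 min RT; start with NADPH (500 uM addition) then DTNB (15 mM addition). Kinetic TNB absorbance, 405 nm filter. Four-parameter Hill fit across titration.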
RE007 growth inh = less growth of the S. pombe RE007 Vpr strain. AID 651644. S. pombe RE007 Vpr strain, BacTiter-Glo ATP luminescence, 24 h. 360,000 tested, 0.21% active. Potency, µM (series often up to 92.2 µM), usual class: inhibitors; active means well fitted falling curve with a large enough effect; inconclusive means small, poorly fitted or top-dose-only effect; inactive means no such curve, though single readings can be large or run the other way; further: nearly all actives have a fitted effect of over 50% in size
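Fission yeast RE007 carrying one integrated HIV-1 vpr copy, seeded at OD 0.01 in PMG+AL medium with 23 nL pinned compound. Grown 24 h at 30 degrees; viability read by BacTiter-Glo luminescence after 5 min.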
TbPYK inhibitor = inhibitors of Trypanosoma brucei pyruvate kinase; Q57TT1; TbPYK enzyme, Kinase-Glo Plus ATP luminescence, 45 min; Potency, µM (doses to about 76.8 µM), most hits filed as inhibitors; 410,000 tested, 0.12% active; further: nearly all actives have a fitted effect of over 50% in size
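Enzyme and substrate buffer are dispensed first and compound is pin-transferred. ADP at 130 uM final then starts the reaction, which runs 45 min at room temperature. Detection reagent is added for 10 min before luminescence is imaged.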
Giardia FBPA inh = blocks Giardia fructose-bisphosphate aldolase activity | A8B2U2 | purified Giardia FBPA | Potency, µM (top dose mostly 59.6 µM), usual class: inhibitors | 290,000 tested, 0.71% active | AID 2451; further: nearly all actives have a fitted effect of over 55% in size
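40 nM FBPA preincubated 10 min at RT with compound (up to 57.5 uM final), then substrate plus GAPDH/TPI/NAD/arsenate coupling and diaphorase/resazurin added. Fluorescence read after 20 min at RT, 525/598 nm.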
A number is an active result; . = inactive; ? = inconclusive; / = no result shown; [ ] = dose if it differs, or a comment. Unless noted, the call rests on the fitted dose curve; in most records, active means well fitted curve in the direction sought with a large enough effect; inconclusive means small, poorly fitted or top-dose-only effect, or another doubt; inactive means no such curve, though single readings can be large; an effect the other way counts as inactive or inconclusive.

SMILES	LmPK inhibitor	NS1 inh	Sm TGR inh	RE007 growth inh	TbPYK inhibitor	Giardia FBPA inh
Cc1cccc(N2CSC3=C(C#N)C(c4ccc(C)o4)CC(=O)N3C2)c1 (stereo not given)	.	1.8µM	11µM	/	/	?
CCN(CC)S(=O)(=O)c1ccc2c(c1)N(CC(=O)N1CCN(c3ccc(Cl)cc3)CC1)C(=O)CO2	/	/	.	/	.	/
Cc1ccc(C)c(N2CCN(S(=O)(=O)c3ccc4oc(=O)c5ncn(C)c5c4c3)CC2)c1	/	/	.	/	.	/
CCOC(=O)N1CCN(C(=O)CS(=O)Cc2nc(-c3ccc(OC)c(OC)c3)oc2C)CC1 (stereo not given)	.	.	45µM	.	.	/
C=CCn1c(Sc2ncc([N+](=O)[O-])s2)n[nH]c1=O	.	.	0.22µM	?	.	?
O=C(NCc1ccc2c(c1)OCO2)c1cc2c(s1)CSC2	.	.	.	.	.	.
Cc1cc(-c2nnc(-c3ccccc3)c(-c3ccccc3)n2)c(C)o1	.	.	6.3µM	.	.	.
O=C(OCC(=O)N1CCC(c2ccccc2)=N1)c1ccc([N+](=O)[O-])s1	/	/	?	15.8µM	.	/
COc1ccc(N2CCN(C(=O)c3nn(C)c4c3CSc3ccccc3-4)CC2)cc1	/	/	.	/	.	/
CC1(C(=O)NC2CCCCC2)Cc2ccccc2C(=O)N1Cc1ccccc1Cl (stereo not given)	/	/	.	/	.	/
O=C(CCN1C(=O)c2ccccc2C1=O)C1=NN[C@@H]2C(=O)N(c3ccc4c(c3)OCO4)C(=O)[C@H]12	.	.	25µM	.	.	.
Cc1ccc(Cc2c(C)nc3nc(SCC(=O)NCc4ccco4)nn3c2C)cc1	.	.	40µM	.	.	.
O=C(/C=C/c1ccco1)N1CCN(c2ncccn2)CC1	.	.	20µM	.	.	.
CN(Cc1ccccc1)C(=O)C(=O)Nc1ccc2nc3n(c(=O)c2c1)CCCCC3	/	/	.	/	.	/
Nc1nccc(-c2ccc3noc(-c4ccc(Cl)cc4)c3c2)n1	/	/	/	/	.	/
CC(C)c1nn2c(=O)cc(COC(=O)c3ccc(NC(=O)C4CCCCC4)cc3)nc2s1	/	/	.	/	.	/
CCN(CC)S(=O)(=O)c1ccc2c(c1)N(CC(=O)N(C)Cc1ccccc1)C(=O)CO2	/	/	.	/	.	/
O=C(NC(=S)Nc1ccc(N2CCOCC2)cc1)c1cccc(Cl)c1	.	.	22µM	.	.	.
CC(C)(C)c1ccc(OCC(=O)Nc2ccc(C(=O)OC3CCCCC3)cc2)cc1	/	/	?	/	.	/
CC(=O)Nc1nc2n(n1)C(c1ccc(F)cc1)C=C(c1ccccc1)N2 (stereo not given)	.	.	3.16µM	.	.	.
Oc1cc2c(cc1O)[C@H]1c3ccccc3CNC1CC2 (stereo not given in full)	/	.	/	/	/	.
O=C(CSc1ccc(-c2cccnc2)nn1)Nc1ccc(F)cc1F	.	.	7.1µM	.	.	/
O[C@H]1c2ccccc2[C@H](Cc2cncs2)[C@@H]1Br	/	/	.	.	.	/
O=C1OC(c2ccc(F)cc2)=C/C1=C\c1ccc([N+](=O)[O-])o1	.	/	3.98µM	/	/	.
O=C(Nc1ccccc1F)c1nc(S(=O)(=O)Cc2ccccc2F)ncc1Cl	/	/	2.8µM	/	.	/
SMILES	LmPK inhibitor	NS1 inh	Sm TGR inh	RE007 growth inh	TbPYK inhibitor	Giardia FBPA inh
O=S(=O)(c1ccccc1)c1nc(-c2ccco2)oc1NCc1cccnc1	.	.	25µM	.	.	.
Cc1ccc2c(c1)N(C(=O)N1CCC(C(=O)NCc3cccs3)CC1)CC(C)O2 (stereo not given)	/	/	.	/	.	/
CCc1ccc(NC(=O)N2CCN(Cc3nc4ccc(C)cc4o3)CC2)cc1	/	/	.	/	.	/
Cc1ccc(-c2nc3ccccc3[nH]2)s1	15.8µM	.	.	20µM	?	?
CCOc1ccccc1CNC(=O)C1CCN(C(=O)N2CC(CC)Oc3ccc(C)cc32)CC1 (stereo not given)	/	/	.	/	.	/
S=c1[nH]nc(-c2ccco2)n1-c1ccccc1Cl	?	.	.	.	?	.
CC(=O)N1CCN(c2nc(-c3ccco3)c3c(c2C#N)CC(C)(C)SC3)CC1	.	.	11.2µM	.	.	.
COc1ccccc1C1C=C(c2ccc(Cl)cc2)Nc2nc(NS(C)(=O)=O)nn21 (stereo not given)	.	.	39.8µM	/	/	.
Cc1ccc(NC(=O)/C=C/c2ccco2)nc1	.	.	.	.	.	.
CC1(C)CC(=O)C2=C(C1)N(Cc1ccco1)C(=O)C2(NC(=O)c1cccnc1)C(F)(F)F (stereo not given)	.	.	20µM	.	.	.
O=C(O)/C=C\C(=O)Nc1ccccc1C(=O)N1CCN(c2ccc(Cl)cc2)CC1	.	.	50µM	?	.	.
CCOC(=O)C1CCN(C(=O)C2CCN(c3nnc(C)c4c(C)n(-c5ccccc5)nc34)CC2)CC1	/	/	.	/	.	/
CCOC(=O)CCc1c(C)nc(SCC(=O)O)c(C#N)c1C	.	.	.	.	32µM	.
O=C(CCn1c(=O)c2cccn2c2cccnc21)N1CCN(c2cccc(C(F)(F)F)c2)CC1	/	/	.	/	.	/
COc1cccc(C(=O)NC(=S)Nc2ccc(N3CCCC3)cc2)c1	.	.	?	.	.	.
NC(=O)C1(N2CCCCC2)CCN(C2CC(=O)N(CCc3ccccc3)C2=O)CC1 (stereo not given)	.	.	?	.	.	.
O=C(NCC(c1ccco1)N1CCc2ccccc2C1)c1ccc(Cl)c([N+](=O)[O-])c1 (stereo not given)	/	/	.	.	.	/
CCc1cc(-c2n[nH]c(=S)n2-c2cccc(C)c2)cs1	4.5µM	.	.	.	11µM	.
COc1ccc(N2C(=O)[C@@H]3[C@H](C2=O)[C@H](C(=O)c2ccc(OC(C)=O)cc2)N2N=CC=C[C@@H]32)cc1	.	?	?	/	/	?
O=C1C(=C(I)I)c2ccccc2-c2ccccc21	/	/	/	14µM	.	/
CC(C)(C)c1nnc(NC(=O)c2ccc(Cl)nc2)s1	.	.	.	.	.	5µM
COc1cccc(-c2nc3ccccc3s2)c1O	.	.	/	.	.	.
CC(=O)Oc1cccc(NC(=O)c2cccc(C(=O)Nc3cccc(OC(C)=O)c3)c2)c1	.	.	.	.	.	.
COc1ccc(CCNC(=O)CS(=O)(=O)c2cn(CC(=O)N3CCOCC3)c3ccccc23)cc1OC	.[11.5 µM]	/	25µM	.	.	?
Cc1ccc(Cc2cnc(NC(=O)c3ccc4c(c3)CC(c3ccccc3)OC4=O)s2)cc1 (stereo not given)	/	/	.	/	.	/
SMILES	LmPK inhibitor	NS1 inh	Sm TGR inh	RE007 growth inh	TbPYK inhibitor	Giardia FBPA inh
CCOc1ccccc1CN1CCNC(=O)C1CC(=O)N(C)CCC1CCOCC1 (stereo not given)	.	.	?	.	.	.
Cc1ccc(C)c(N2CCN(C(=O)c3cc4c(=O)n(Cc5ccccc5)ccc4nc3C)CC2)c1	/	/	.	/	.	/
COc1ccc(-c2nc(CS(=O)CC(=O)NCc3ccccc3Cl)c(C)o2)cc1OC (stereo not given)	/	/	.	/	.	/
CC1(C)CC(=O)C(C=NCCN2CCN(C3CC(=O)N(c4ccc(Cl)c(Cl)c4)C3=O)CC2)=C(O)C1 (stereo not given)	.	.	25µM	10µM	.	.
CCOc1cc2[nH]c(=O)n(CC3CCC(C(=O)NCCC(C)C)CC3)c(=O)c2cc1OCC (stereo not given)	/	.	/	.	.	/
CCN(Cc1ccccc1)Cc1c(O)ccc2c(=O)c(-c3ccccc3OC)c(C(F)(F)F)oc12	/	/	.	/	.	/
COc1ccc(C2CC(=O)N3CN(Cc4ccco4)CSC3=C2C#N)cc1 (stereo not given)	.	.	40µM	.	?	?
O=C(CCc1nnc(Cc2ccc3c(c2)OCO3)o1)NCc1nc2ccccc2s1	.	.	28µM	.	.	.
